# Experimental data as given in PubChem BioAssay (NCATS).
# Records with an inconclusive call do not appear. A call without a number means that no potency is given here. Active and inactive are the calls of the source. Unless noted, the call rests on the fitted dose curve. Numbered stars: 1 amine (or outer) side, 2 acyl side, 3 side chain; on linkers, the order of the positions; unused ones are H or OH. Bridge positions count the residues as written; N and C are the ends. Square brackets hold non-standard residues; d marks the D form. Peptide text beside a SMILES is read from it. I, II: the chains in the order shown. Actinocin(9to1) = Cc1c2oc3c(C)ccc(C(=O)[*:1])c3nc-2c(C(=O)[*:2])c(N)c1=O; NMeV = CN[C@H](C(=O)O)C(C)C; Sar = CNCC(=O)O
# Tests used:
# [1] = qHTS for Inhibitors of the Functional Ribonucleoprotein Complex (vRNP) of Lassa (LASV) Arenavirus: LASV Primary Screen - GLuc reporter signal (AID 1347082; calls by dose curve; tested in HEK293 reporter line; further: nearly all actives have a fitted effect of over 60% in size)
# [2] = qHTS for Inhibitors of the Functional Ribonucleoprotein Complex (vRNP) of Lassa (LASV) Arenavirus: Viability assay - alamar blue signal for LASV Primary Screen (AID 1347083; calls by dose curve; tested in HEK293 reporter line; further: nearly all actives have a fitted effect of over 80% in size)
# [3] = qHTS for Inhibitors of the Functional Ribonucleoprotein Complex (vRNP) of Lymphocytic Choriomeningitis Arenaviruses (LCMV): Viability assay - alamar blue signal for LCMV Primary Screen (AID 1347085; calls by dose curve; tested in HEK293 reporter line; further: nearly all actives have a fitted effect of over 80% in size)
# [4] = molecular target: Nucleoprotein (Lymphocytic choriomeningitis virus (strain Armstrong)) (UniProt P09992); test: qHTS for Inhibitors of the Functional Ribonucleoprotein Complex (vRNP) of Lymphocytic Choriomeningitis Arenaviruses (LCMV): LCMV Primary Screen - GLuc reporter signal (AID 1347086); further: nearly all actives have a fitted effect of over 70% in size
# Potency means the concentration at half of the fitted maximal effect.
# Chain of Nucleoprotein (Lymphocytic choriomeningitis virus (strain Armstrong)) (P09992 whole entry, looked up): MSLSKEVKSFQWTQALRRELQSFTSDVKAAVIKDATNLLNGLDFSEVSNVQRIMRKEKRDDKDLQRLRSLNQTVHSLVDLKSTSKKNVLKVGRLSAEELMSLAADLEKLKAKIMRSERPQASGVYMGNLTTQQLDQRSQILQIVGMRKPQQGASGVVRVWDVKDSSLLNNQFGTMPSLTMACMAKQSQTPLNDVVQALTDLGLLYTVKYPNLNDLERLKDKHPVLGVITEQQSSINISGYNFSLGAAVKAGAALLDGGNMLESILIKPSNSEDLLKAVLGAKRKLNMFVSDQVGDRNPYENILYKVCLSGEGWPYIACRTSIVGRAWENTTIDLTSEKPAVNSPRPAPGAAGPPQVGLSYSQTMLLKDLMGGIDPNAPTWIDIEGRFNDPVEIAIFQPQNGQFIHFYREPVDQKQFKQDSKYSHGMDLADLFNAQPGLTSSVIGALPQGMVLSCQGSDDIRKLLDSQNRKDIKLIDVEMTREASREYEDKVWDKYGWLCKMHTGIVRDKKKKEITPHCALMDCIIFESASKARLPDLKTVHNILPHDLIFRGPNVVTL
Structure (SMILES),Potency [1],Potency [2],Potency [3],Potency [4]
Cc1cc(C)cc(OCC2CNC(=O)O2)c1 (stereo unspecified),inactive,inactive,inactive,inactive
CC1(C)S[C@@H]2[C@H](NC(=O)Cc3ccccc3)C(=O)N2[C@H]1C(=O)O (tested in a mixture with another compound),inactive,inactive,inactive,inactive
OCCN(CCO)c1nc(N2CCCCC2)c2nc(N(CCO)CCO)nc(N3CCCCC3)c2n1,inactive,inactive,inactive,inactive
CN1CCN(CCCN2c3ccccc3Sc3ccc(C(F)(F)F)cc32)CC1,inactive,inactive,inactive,inactive
CCC(C)n1ncn(-c2ccc(N3CCN(c4ccc(OC[C@H]5CO[C@](Cn6cncn6)(c6ccc(Cl)cc6Cl)O5)cc4)CC3)cc2)c1=O (stereo partly specified),inactive,inactive,inactive,inactive
OCCOCCN1CCN(C(c2ccccc2)c2ccc(Cl)cc2)CC1 (stereo unspecified),inactive,inactive,inactive,inactive
COc1cc(C(C)=O)ccc1OCCCN1CCC(c2noc3cc(F)ccc23)CC1,inactive,inactive,inactive,inactive
CC(C)Nc1cccnc1N1CCN(C(=O)c2cc3cc(NS(C)(=O)=O)ccc3[nH]2)CC1,inactive,inactive,inactive,inactive
Cc1ccc(C)c(OCCCC(C)(C)C(=O)O)c1,inactive,inactive,inactive,inactive
O=C(NCCN1CCOCC1)c1ccc(Cl)cc1,inactive,inactive,inactive,inactive
CC(N)C12CC3CC(CC(C3)C1)C2 (stereo unspecified),inactive,inactive,inactive,inactive
Cc1ncc([N+](=O)[O-])n1CCO,inactive,inactive,inactive,inactive
Cn1cc[nH]c1=S,inactive,inactive,inactive,inactive
CC(C)OC(=O)C(C)(C)Oc1ccc(C(=O)c2ccc(Cl)cc2)cc1,inactive,inactive,inactive,inactive
CC(CN(C)C)CN1c2ccccc2CCc2ccccc21 (stereo unspecified),inactive,inactive,inactive,inactive
Nc1cc(-c2ccncc2)c[nH]c1=O,inactive,inactive,inactive,inactive
C[C@H]1O[C@H](O[C@H]2[C@H](O)[C@@H](O)[C@@H](O[C@H]3[C@H](O)[C@@H](O)[C@H](O)O[C@@H]3CO)O[C@@H]2CO)[C@H](O)[C@@H](O)[C@@H]1N[C@H]1C=C(CO)[C@@H](O)[C@H](O)[C@H]1O,inactive,inactive,inactive,inactive
COCCCOc1cc(C[C@@H](C[C@H](N)[C@@H](O)C[C@H](C(=O)NCC(C)(C)C(N)=O)C(C)C)C(C)C)ccc1OC,inactive,inactive,inactive,inactive
CCN(CC)C(=S)SSC(=S)N(CC)CC,0.193 µM (active),0.122 µM (active),0.863 µM (active),0.193 µM (active)
N[C@@H]1CONC1=O,inactive,inactive,inactive,inactive
CO/N=C(\C(=O)N[C@@H]1C(=O)N2C(C(=O)O)=C(CSc3nc(=O)c(O)nn3C)CS[C@H]12)c1csc(N)n1,inactive,inactive,inactive,inactive
CN1CC(=O)N/C1=N/C(=O)Nc1cccc(Cl)c1,inactive,inactive,inactive,inactive
"Cc1c2oc3c(C)ccc(C(=O)N[C@@H]4C(=O)N[C@H](C(C)C)C(=O)N5CCC[C@H]5C(=O)N(C)CC(=O)N(C)[C@@H](C(C)C)C(=O)O[C@@H]4C)c3nc-2c(C(=O)N[C@@H]2C(=O)N[C@H](C(C)C)C(=O)N3CCC[C@H]3C(=O)N(C)CC(=O)N(C)[C@@H](C(C)C)C(=O)O[C@@H]2C)c(N)c1=O (I: T[dV]P[Sar][NMeV] / II: T[dV]P[Sar][NMeV]; ester I:1-I:C, II:1-II:C; linker I:N-II:N via Actinocin(9to1))",inactive,inactive,inactive,inactive
NC[C@H](O)c1ccc(O)c(O)c1,inactive,inactive,inactive,inactive
